Data on 40 compounds can be found in PubChem BioAssay (NCATS).

The other results are listed elsewhere or left out. Where a call stands in place of a potency, no number is given. Records with an inconclusive call do not appear. Calls of active or inactive are those of the source. Calls follow the shape of the dose curve; as a rule, active = well fitted inhibition curve with a large enough effect; inconclusive = small, poorly fitted or top-dose-only effect, or effect the other way; inactive = no such curve, though single readings can be large or run the other way.
Potency is read from the fitted curve at half-maximal effect.

A short description of the assay: qHTS Assay for Inhibitors of Fructose-1,6-bisphosphate Aldolase from Giardia Lamblia: Giardia lamblia growth inhibition (AID 2785).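 Also: trophozoites exposed to compound for 48 h at 37 °C; nearly all actives have a fitted effect of over 70% in size.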 Particulars: Giardia lamblia trophozoite growth inhibition; series mostly up to 57.5 µM. The text has this:
NIH Chemical Genomics Center [NCGC]
NIH Molecular Libraries Probe Production centers Network [MLPCN]
Assay Provider: Osnat Herzberg, University of Maryland
The objective of this project is to obtain compounds that inhibit Giardia lamblia growth. G. lamblia is a human pathogen which afflicts impoverished nations; it is the most common cause of outbreaks of diarrhea in the United States. During the course of our study of potential drug targets in Giardia, we have identified the Class II (Zn2+ functions in electrophilic catalysis) fructose-1,6-bisphosphate aldolase (FBPA) as an excellent candidate for drug targeting. FBPA is a key glycolytic pathway enzyme, essential for G. lamblia survival. The human FBPA belongs to the Class I aldolases, which have a different substrate binding site structure and a radically different catalytic mechanism (employing a lysine-Schiff base intermediate). Therefore, affinity-based or mechanism-based inhibitors of the Giardia FBPA are expected not to interfere with the catalytic function of the human FBPA.
A glyceraldehyde-3-phosphate dehydrogenase/triose phosphate isomerase/NAD/arsenate coupled assay was adapted to the 1536-well HTP format for use in the primary screen. This was done by coupling it to a diaphorase/resazurin/resorufin reaction that can be monitored by fluorescence (excitation, 544 nm; emission, 590 nm). Compounds identified in this screen will be further evaluated by coupling the glycerol-3-phosphate/triose phosphate isomerase/NADH assay to a phenazine methosulfate/tetranitroblue tetrazolium color reaction. False positives due to the dehydrogenases and diaphorase inhibition will be eliminated, and selectivity assay will triage inhibitors of mammalian triose phosphate isomerase and the Class I FBPA. G. lamblia FBPA inhibitors identified by the in vitro analyses will be examined for growth inhibition of Giardia trophozoites, and for cytotoxicity in human cells.
This assay addresses whether hits in the primary screen can inhibit growth of giardia lamblia trophozoites.
Trophozoites of the G. lamblia isolate WB (33) were grown at pH 7.0 in modified TYI-S-33 medium. Detachment of trophozoites for preparation of inocula was achieved by chilling the cultures on ice for 20 min.
2uL/well media was dispensed per well into 1536-well white solid-bottom plates using a Multidrop Combi dispenser (Thermo Scientific). Subsequently, 23 nL/well compound solutions or DMSO controls were dispensed to the assay plates containing media via a pintool workstation (Kalypsys, San Diego) to avoid the potential contamination to the compound source plates. Unless otherwise noted, Giardia trophozoids suspended in media were dispensed as 100 cells/well in 4uL volumes. The plates were covered with plastic low-evaporation lids, individually sealed in Type A Bio-Bags and incubated at 37C for 48 hours. Following incubation, 4uL/well of ATPlite reagent was dispensed with a Multidrop Combi dispenser. The assay plates were briefly centrifuged at 1000 RPM and luminescence signal was detected on a ViewLux plate reader (PerkinElmer) after 20 min incubation at room temperature.
Keywords: Fructose-bisphosphate aldolase, FBPA , Giardia lamblia , Giardia, HTS, Inhibitors
(Quantitative high-throughput screening tests each substance at several concentrations.)
On to `Cc1nnc(N/N=C/c2ccccn2)[nH]c1=O`, for which the Potency was 25.1 µM (active).

In the case of `O=S(=O)(c1ccc(NC(=S)NN=C(C2CC2)C2CC2)cc1)N1CCOCC1`, the activity change, negative = inhibition was -9.73% [at 10.4 µM] (inactive).

Regarding `O=C(Nc1nnc(-c2ccco2)o1)c1ccc(S(=O)(=O)N2CCOCC2)cc1`, the activity change, negative = inhibition was 7.93% [at 10.4 µM] (inactive).

As to `Cc1nc(N2CCOCC2)sc1C(=O)NN`, the Potency entry is “inactive”.

As for `O=C(CN1C(=O)COc2ccccc21)Nc1ccc(F)cc1`, the Potency result is “inactive”.

Take `COc1ccc(C(=O)NC(=S)N2CCCCC2c2cccnc2)cc1OC` (stereo not given): the Potency entry was “inactive”.

As to `CSc1n[nH]c(=S)n1N`, the Potency entry was “inactive”.

With `C=C(C)CNC(=S)N/N=C/c1ccccc1OCC(=O)O`, the Potency entry was “inactive”.

For the compound `Cc1cnc(NC(=O)c2ccccn2)s1`, the activity change, negative = inhibition is -23.9% [at 10.4 µM] (inactive).

On to `CC(=O)NC1CCN(CC(=O)Nc2nccs2)CC1`, for which the activity change, negative = inhibition was -10.3% [at 10.4 µM] (inactive).

For `COc1ccc(N=Nc2c(-c3ccc(OC)cc3)[nH]oc2=O)cc1`, the Potency entry was “inactive”.

In the case of `O=c1nc(N/N=C/c2ccco2)cn[nH]1`, the Potency result was “inactive”.

As to `O=C(Nc1ccccc1Cl)O/N=C(/c1ccccc1)c1ccccn1`, the Potency was 22.4 µM (active).

For `Cc1cc(C)c2c(=O)[nH]c(SCC(=O)Nc3ccc(Br)cc3)nc2n1`, the Potency entry was “inactive”.

For the compound `O=C1CCCN1CCCNC(=S)Nc1ccc(F)c(Cl)c1`, the Potency result is “inactive”.

Take `COc1ccc(Cl)cc1C(=O)NNC(=O)c1nc2nc(C)cc(C)n2n1`: the Potency entry was “inactive”.

For the compound `O=C(NC(=S)Nc1ncccn1)c1ccccc1Br`, the Potency entry was “inactive”.

`COCCN(C(=S)Nc1ccccc1OC)C1CCN(C(C)C)CC1`: the Potency result was “inactive”.

With `CNC(=S)N/N=C/c1ccc(N2CCOCC2)s1`, the activity change, negative = inhibition was -8.92% [at 10.4 µM] (inactive).

On to `Cc1cc(C)nc(N/N=C/c2ccc([N+](=O)[O-])o2)n1`, for which the Potency was 3.16 µM (active).

For `Cn1nnc(NC(=S)NC(=O)c2ccccc2)n1`, the Potency entry was “inactive”.

With `Cc1cccc(C)c1OCCN1CCOCC1`, the activity change, negative = inhibition was 14.9% [at 10.4 µM] (inactive).

As to `Cc1cc(C)n(-c2ccc(Cl)c(C(=O)O)n2)n1`, the Potency result is “inactive”.

For the compound `COC(=O)CC1=NN(c2nc(C)cc(C)n2)C(=O)C1`, the Potency result was “inactive”.

Consider `COc1cc(CN2CCN(Cc3ccc(C)cc3)CC2)c([N+](=O)[O-])cc1OC`, for which the Potency entry is “inactive”.

On to `Cc1ccc(OCCCCc2c(C)n[nH]c2C)cc1`, for which the activity change, negative = inhibition is 7.15% [at 10.4 µM] (inactive).

For `Cc1cccc(-c2nnc(SCC(=O)O)n2Cc2ccccc2)c1`, the activity change, negative = inhibition is 6.79% [at 10.4 µM] (inactive).

`COc1ccc(CN2CCN(Cc3ccc(OC)c(OC)c3OC)CC2)cc1`: the activity change, negative = inhibition is 6.68% [at 10.4 µM] (inactive).

`O=[N+]([O-])c1cc([N+](=O)[O-])c2cccnc2c1O`: the Potency entry was “inactive”.

As to `COc1ccc(OC)c(Nc2nc(-c3ccc(O)c(O)c3)cs2)c1`, the activity change, negative = inhibition was -10.8% [at 10.4 µM] (inactive).

With `Cn1c(=O)[nH]c(=O)c2c1[nH]c(=S)n2Cc1ccccc1`, the activity change, negative = inhibition is 4.88% [at 10.4 µM] (inactive).

`Clc1cccc(CN2COc3c(cc(Cl)c4cccnc34)C2)c1`: the Potency result is “inactive”.

On to `Cc1nc2ccc(NC(=S)N3CCC(C)CC3)cc2nc1C`, for which the Potency entry was “inactive”.

As to `C=CCNC(=S)/N=c1/ccccn1Cc1ccccc1`, the activity change, negative = inhibition was 3.99% [at 10.4 µM] (inactive).

For `CCN(CC(=O)Nc1ccc(S(=O)(=O)N2CCCC2)cc1)CC(=O)Nc1cccc(OC)c1`, the Potency result was “inactive”.

As for `COc1ccccc1CN1CCN(Cc2cc(OC)c(OC)cc2OC)CC1`, the Potency result was “inactive”.

Regarding `CC(C)(c1ccccc1)c1ccc(OCCN2CCCC2)cc1`, the Potency entry is “inactive”.

For the compound `CN1C(=O)/C(=C\c2ccc(-c3ccccc3)o2)SC1=S`, the Potency result is “inactive”.

In the case of `CN1CCCc2cc(C#N)c(=O)[nH]c21`, the Potency entry is “inactive”.

With `C=CCc1cc(C)ccc1OCCCn1ccnc1`, the activity change, negative = inhibition is 5.83% [at 10.4 µM] (inactive).
